Measurements from PubChem BioAssay (Tox21).
Records with an inconclusive call do not appear. Activity calls are given as the source filed them. Unless noted, calls follow the shape of the dose curve; as a rule, active = well fitted curve in the direction sought with a large enough effect in the repeat runs; inconclusive = weak or mixed curves; inactive = flat fitted curve, though single readings scatter.

Legend:
[1] = qHTS assay to test for compound auto fluorescence at 535 nm (green) in HEK293 cells (AID 720680)
[2] = qHTS assay to test for compound auto fluorescence at 460 nm (blue) in HEK293 cell free culture (AID 720681)
Method in brief: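 Test compounds were pinned into cell-free culture medium (DMEM with 10% FBS) and fluorescence was read directly at Ex/Em 405/460 nm. Signals were expressed as fluorescence equivalents of triamterene, with DMSO vehicle as control.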

[3] = qHTS assay to test for compound auto fluorescence at 535 nm (green) in HEK293 cell free culture (AID 720682)
Method in brief: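 Read-out: 485/535 nm fluorescence intensity, calibrated against fluorescein. Medium only (DMEM + 10% FBS, no cells); test compound or DMSO vehicle added by pintool before plate reading.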

[4] = qHTS assay to test for compound auto fluorescence at 590 nm (red) in HEK293 cell free culture (AID 720683)
Method in brief: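 Tox21 10K library compounds were pinned into cell-free DMEM with 10% FBS and fluorescence was read at excitation 540 nm. Activity is expressed as Rose Bengal sodium equivalency.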

[5] = qHTS assay to test for compound auto fluorescence at 590 nm (red) in HepG2 cell free culture (AID 720684)
Method in brief: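 Ex 540 / Em 590 nm read of compound in cell-free MEM (10% FBS). Rose Bengal sodium reference.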

[6] = qHTS assay to test for compound auto fluorescence at 460 nm (blue) in HepG2 cell free culture (AID 720685)
Method in brief: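 Cell-free plates of MEM plus 10% FBS received 23 nL compound or DMSO vehicle; blue-channel (405/460 nm) intensity scored against triamterene as reference fluorophore.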

[7] = qHTS assay to test for compound auto fluorescence at 460 nm (blue) in HepG2 cells (AID 720687)
Method in brief: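 Cells (2,000/well in MEM with 10% FBS) attached overnight at 37 C, then were exposed to compound or DMSO for 1 hr at 37 C, 5% CO2. Fluorescence read at Ex/Em 405/460 nm, expressed as triamterene-equivalent signal.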

[8] = target: Glucocorticoid receptor (Homo sapiens) (UniProt P04150); test: qHTS assay to identify small molecule agonists of the glucocorticoid receptor (GR) signaling pathway (AID 720691; active = well fitted activation curve with a large enough effect in the signal ratio in the repeat runs, not every such curve was filed as active; the % refers to the signal ratio; also: potency is read from the fitted curve at half-maximal effect)
Chain of Glucocorticoid receptor (Homo sapiens) (P04150 whole entry, looked up): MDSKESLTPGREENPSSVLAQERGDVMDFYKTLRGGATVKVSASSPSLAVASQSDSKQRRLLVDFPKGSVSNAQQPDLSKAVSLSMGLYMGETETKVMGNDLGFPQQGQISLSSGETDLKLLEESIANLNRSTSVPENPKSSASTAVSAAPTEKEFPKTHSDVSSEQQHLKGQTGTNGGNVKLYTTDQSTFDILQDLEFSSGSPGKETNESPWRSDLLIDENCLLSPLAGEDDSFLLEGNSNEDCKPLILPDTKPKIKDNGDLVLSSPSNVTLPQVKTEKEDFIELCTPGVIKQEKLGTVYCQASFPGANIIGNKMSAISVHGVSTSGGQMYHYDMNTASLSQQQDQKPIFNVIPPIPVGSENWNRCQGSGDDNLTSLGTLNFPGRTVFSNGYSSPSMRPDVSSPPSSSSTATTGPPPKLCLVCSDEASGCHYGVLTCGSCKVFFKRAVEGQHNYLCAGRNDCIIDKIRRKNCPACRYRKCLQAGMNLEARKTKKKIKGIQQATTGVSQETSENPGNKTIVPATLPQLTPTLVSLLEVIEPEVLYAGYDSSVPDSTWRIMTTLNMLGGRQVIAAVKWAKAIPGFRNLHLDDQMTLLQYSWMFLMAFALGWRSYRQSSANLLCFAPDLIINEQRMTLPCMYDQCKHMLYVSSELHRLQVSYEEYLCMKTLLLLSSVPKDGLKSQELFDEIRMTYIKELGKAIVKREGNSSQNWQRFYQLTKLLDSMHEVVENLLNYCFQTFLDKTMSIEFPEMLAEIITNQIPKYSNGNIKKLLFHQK
Method in brief: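 Measures GR pathway activation through a GRE-beta-lactamase reporter stably integrated in HeLa cells, with 18 h compound treatment at 37 C and fluorescence detection using a FRET substrate.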

[9] = target: Glucocorticoid receptor (Homo sapiens) (UniProt P04150); test: qHTS assay to identify small molecule antagonists of the glucocorticoid receptor (GR) signaling pathway (AID 720692; active = well fitted inhibition curve with a large enough effect in the signal ratio in the repeat runs, not every such curve was filed as active; the % refers to the signal ratio)
Method in brief: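 Tox21 10K library screened in concentration-response for blockade of dexamethasone (5 nM final)-induced GRE-bla reporter activity in HeLa cells; 18 h treatment, fluorescence read.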

[10] = qHTS assay to test for compound auto fluorescence at 535 nm (green) in HepG2 cell free culture (AID 720686)
% is scaled to controls: 0 for no effect and ±100 for the full control effect.

CC1(C)O[C@H]2CC(=O)OC[C@]23[C@H]2CC[C@@]4(C)[C@H](c5ccoc5)OC(=O)[C@H]5O[C@]54[C@]2(C)C(=O)C[C@@H]13
inactive: outcome [1] | outcome [2] | outcome [3] | outcome [4] | outcome [5] | outcome [6] | outcome [7]
active: Potency [8] 8.49 µM

[O]=[Mo](=[O])=[O]
inactive: fluorescence, % of fluorescein [1] -0.0315% [at 18.6 µM] | fluorescence, % of fluorescent control [2] 0.0055% [at 18.6 µM] | activity change [3] 0.118% [at 18.6 µM] | fluorescence, % of fluorescent control [4] 0.0845% [at 18.6 µM] | fluorescence, % of Rose Bengal [5] 0.0301% [at 18.6 µM] | fluorescence, % of fluorescent control [6] 0.041% [at 18.6 µM] | fluorescence, % of fluorescent control [7] 0.0613% [at 18.6 µM] | outcome [9]

NCc1ccc(S(N)(=O)=O)cc1
inactive: fluorescence, % of fluorescein [1] 0.0433% [at 18.6 µM] | fluorescence, % of fluorescent control [2] 0.104% [at 18.6 µM] | activity change [3] -0.0097% [at 18.6 µM] | fluorescence, % of fluorescent control [4] 0.469% [at 18.6 µM] | fluorescence, % of Rose Bengal [5] 0.496% [at 18.6 µM] | fluorescence, % of fluorescent control [6] 0.0628% [at 18.6 µM] | fluorescence, % of fluorescent control [7] 0.0103% [at 18.6 µM]

CC1=C(O)C(=O)C(C)O1 (stereo unspecified)
inactive: outcome [1] | outcome [2] | outcome [3] | outcome [4] | outcome [5] | outcome [6] | outcome [7] | Potency [8] | outcome [9]

CC1(C)CC(OC(=O)CCCCCCCCC(=O)OC2CC(C)(C)NC(C)(C)C2)CC(C)(C)N1
inactive: fluorescence, % of fluorescein [1] -0.0999% [at 18.6 µM] | fluorescence, % of fluorescent control [2] -0.182% [at 18.6 µM] | activity change [3] -0.0076% [at 18.6 µM] | fluorescence, % of fluorescent control [4] 0.038% [at 18.6 µM] | fluorescence, % of Rose Bengal [5] 0.143% [at 18.6 µM] | fluorescence, % of fluorescent control [6] -0.0702% [at 18.6 µM] | fluorescence, % of fluorescent control [7] -0.0104% [at 18.6 µM] | outcome [9]

CN1CCOC(c2ccccc2)c2ccccc2C1 (stereo unspecified)
inactive: fluorescence, % of fluorescein [1] -0.0031% [at 18.6 µM] | fluorescence, % of fluorescent control [2] -0.103% [at 18.6 µM] | activity change [3] -0.0245% [at 18.6 µM] | fluorescence, % of fluorescent control [4] -0.107% [at 18.6 µM] | fluorescence, % of Rose Bengal [5] 0.115% [at 18.6 µM] | fluorescence, % of fluorescent control [6] -0.0245% [at 18.6 µM] | fluorescence, % of fluorescent control [7] 0.0046% [at 18.6 µM]

O=NN(CCCl)C(=O)NC1CCCCC1
inactive: outcome [1] | outcome [2] | outcome [3] | outcome [4] | outcome [5] | outcome [6] | outcome [7]

Cn1c(=O)c2[nH]c(Br)nc2n(C)c1=O
inactive: outcome [1] | outcome [2] | outcome [3] | outcome [4] | outcome [5] | outcome [6] | outcome [7] | Potency [8] | outcome [9]

CCCC(=O)OCCC(C)CCC=C(C)C (stereo unspecified)
inactive: outcome [1] | outcome [2] | outcome [3] | outcome [4] | outcome [5] | outcome [6] | outcome [7]

CC(C)OC(=O)CCC(=O)OC(C)C
inactive: outcome [1] | outcome [3] | outcome [4] | outcome [5] | outcome [6] | outcome [10] | outcome [7] | Potency [8] | outcome [9]

O/N=C/C=N/O
inactive: outcome [1] | outcome [2] | outcome [3] | outcome [4] | outcome [5] | outcome [6] | outcome [7] | Potency [8] | outcome [9]

C[C@H]1[C@@H](c2ccccc2)NC(=O)N1C
inactive: outcome [1] | outcome [3] | outcome [4] | outcome [5] | outcome [6] | outcome [10] | outcome [7]

O=C(O)c1cc2ccccc2nc1C(=O)O
inactive: outcome [1] | outcome [2] | outcome [3] | outcome [4] | outcome [5] | outcome [6] | outcome [7] | Potency [8] | outcome [9]

CC/C(C)=N\O[Si](C)(O/N=C(\C)CC)O/N=C(\C)CC
inactive: outcome [1] | outcome [3] | outcome [4] | outcome [5] | outcome [6] | outcome [10] | outcome [7]

CC(Oc1cc(Cl)ccc1Cl)C(=O)O (stereo unspecified)
inactive: outcome [1] | outcome [3] | outcome [4] | outcome [5] | outcome [6] | outcome [10] | outcome [7] | Potency [8]

OCC1(CO)COCOC1
inactive: outcome [1] | outcome [2] | outcome [3] | outcome [4] | outcome [5] | outcome [6] | Potency [8]

CN(C)CCCCl
inactive: outcome [1] | outcome [3] | outcome [4] | outcome [5] | outcome [6] | outcome [10] | outcome [7] | Potency [8] | outcome [9]

CCC(=O)c1c(O)cc(O)cc1O
inactive: outcome [1] | outcome [3] | outcome [4] | outcome [5] | outcome [6] | outcome [10] | outcome [7] | Potency [8] | outcome [9]

CC1(C)Cc2cccc(N)c2O1
inactive: outcome [1] | outcome [3] | outcome [4] | outcome [5] | outcome [6] | outcome [10] | outcome [7] | Potency [8] | outcome [9]

CCCSSCCC
inactive: outcome [1] | outcome [3] | outcome [4] | outcome [5] | outcome [6] | outcome [10] | outcome [7] | outcome [9]

CCCCCCCCCCCCCCCCCC#N
inactive: outcome [1] | outcome [3] | outcome [4] | outcome [5] | outcome [6] | outcome [10] | outcome [7] | outcome [9]

CCCCOCC(C)O (stereo unspecified)
inactive: outcome [1] | outcome [3] | outcome [4] | outcome [5] | outcome [6] | outcome [10] | outcome [7] | Potency [8] | outcome [9]

CC(=O)O[Si](C)(OC(C)=O)OC(C)=O
inactive: outcome [1] | outcome [3] | outcome [4] | outcome [5] | outcome [6] | outcome [10] | outcome [7] | outcome [9]

C#CCN[C@@H]1CCc2ccccc21
inactive: outcome [2] | outcome [3] | outcome [4] | outcome [5] | outcome [6]
